# Results reported in the supplement of paper PMC8728848.
# The full list was thinned out, with the strongest signals kept by preference.
# B1: CM2 (Cordyceps militaris) (protein)
# chain: MEIAEQNVGKSCAIVNLIPPKEGSNIWTAKQVTIARNLPPNRGTGRHQIDWSFGPVKVTGYVDTTNWEIGVTVSIMGIDLGTVYGNLRDGVVLNVDLFLAKGQVRFYLKNGNEVWVHLSVEIRFDGKFEGDYKIITV
# How the values were obtained:
# Experiment in all cases: glycan array binding signal (z-score within array); higher = stronger binding
# Conditions in all cases: glycan notation: IUPAC condensed, linker removed
# [1] = biological target: Fuc(a1-2)Gal(b1-3)GalNAc(b1-4)[Neu5Ac(a2-3)]Gal(b1-4)Glc
# How it was run: (§1)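 The Consortium for Functional Glycomics database supplied 3228 glycan arrays, of which those lacking an available protein sequence were dropped. The binding signal, a within-array Z-score, was averaged across arrays of the same protein sequence and across linkers. Negative scores can be read as non-binding.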
# Fuc(a1-2)Gal(b1-4)Glc6S = biological target: Fuc(a1-2)Gal(b1-4)Glc6S
# How it was run: as §1
# [2] = biological target: Fuc(a1-2)[Gal(a1-3)]Gal(b1-4)[Fuc(a1-3)]GlcNAc
# How it was run: as §1
# [3] = biological target: Fuc(a1-2)[GalNAc(a1-3)]Gal(b1-3)GlcNAc
# How it was run: as §1
# [4] = biological target: Fuc(a1-2)[GalNAc(a1-3)]Gal(b1-3)GlcNAc(b1-3)GalNAc
# How it was run: as §1
# [5] = biological target: Fuc(a1-2)[GalNAc(a1-3)]Gal(b1-4)GlcNAc(b1-2)Man(a1-3)[Fuc(a1-2)[GalNAc(a1-3)]Gal(b1-4)GlcNAc(b1-2)Man(a1-6)]Man(b1-4)GlcNAc(b1-4)[Fuc(a1-6)]GlcNAc
# How it was run: as §1
# [6] = biological target: Fuc(a1-3)[Gal(b1-4)]GlcNAc
# How it was run: as §1
# [7] = biological target: Gal(a1-3)Gal(b1-3)GlcNAc(b1-2)Man(a1-3)[Gal(a1-3)Gal(b1-3)GlcNAc(b1-2)Man(a1-6)]Man(b1-4)GlcNAc(b1-4)GlcNAc
# How it was run: as §1
# [8] = biological target: Gal(a1-3)Gal(b1-4)GlcNAc(b1-6)GalNAc
# How it was run: as §1
# [9] = biological target: Gal(b1-3)GlcNAc(b1-3)Gal(b1-4)GlcNAc(b1-2)[Gal(b1-3)GlcNAc(b1-3)Gal(b1-4)GlcNAc(b1-6)]Man(a1-6)[Gal(b1-3)GlcNAc(b1-3)Gal(b1-4)GlcNAc(b1-2)Man(a1-3)]Man(b1-4)GlcNAc(b1-4)[Fuc(a1-6)]GlcNAc
# How it was run: as §1
# [10] = biological target: Gal(b1-3)[Fuc(a1-4)]GlcNAc(b1-6)GalNAc
# How it was run: as §1
# [11] = biological target: Gal(b1-3)[Neu5Ac(b2-6)]GalNAc
# How it was run: as §1
# [12] = biological target: Gal(b1-4)GlcNAc(b1-2)Man(a1-3)[Gal(b1-4)GlcNAc(b1-2)Man(a1-6)]Man(b1-4)GlcNAc(b1-4)GlcNAc
# How it was run: as §1
# [13] = biological target: Gal(b1-4)GlcNAc(b1-3)Gal(b1-4)GlcNAc(b1-2)[Gal(b1-4)GlcNAc(b1-3)Gal(b1-4)GlcNAc(b1-6)]Man(a1-6)[Gal(b1-4)GlcNAc(b1-3)Gal(b1-4)GlcNAc(b1-2)Man(a1-3)]Man(b1-4)GlcNAc(b1-4)[Fuc(a1-6)]GlcNAc
# How it was run: as §1
# [14] = biological target: Gal(b1-4)GlcNAc(b1-3)Gal(b1-4)GlcNAc(b1-3)Gal(b1-4)GlcNAc(b1-2)Man(a1-3)[Gal(b1-4)GlcNAc(b1-3)Gal(b1-4)GlcNAc(b1-3)Gal(b1-4)GlcNAc(b1-2)Man(a1-6)]Man(b1-4)GlcNAc(b1-4)[Fuc(a1-6)]GlcNAc
# How it was run: as §1
# [15] = biological target: Gal(b1-4)GlcNAc(b1-3)Gal(b1-4)GlcNAc(b1-3)Gal(b1-4)GlcNAc(b1-3)Gal(b1-4)GlcNAc(b1-2)[Gal(b1-4)GlcNAc(b1-3)Gal(b1-4)GlcNAc(b1-3)Gal(b1-4)GlcNAc(b1-3)Gal(b1-4)GlcNAc(b1-6)]Man(a1-6)[Gal(b1-4)GlcNAc(b1-3)Gal(b1-4)GlcNAc(b1-3)Gal(b1-4)GlcNAc(b1-3)Gal(b1-4)GlcNAc(b1-2)Man(a1-3)]Man(b1-4)GlcNAc(b1-4)[Fuc(a1-6)]GlcNAc
# How it was run: as §1
# Gal3S(b1-3)GlcNAc = biological target: Gal3S(b1-3)GlcNAc
# How it was run: as §1
# Gal3S6S(b1-4)GlcNAc6S = biological target: Gal3S6S(b1-4)GlcNAc6S
# How it was run: as §1
# Gal6S(b1-3)GlcNAc = biological target: Gal6S(b1-3)GlcNAc
# How it was run: as §1
# [16] = biological target: GlcA3S(b1-3)Gal(b1-4)GlcNAc(b1-3)Gal(b1-4)Glc
# How it was run: as §1
# [17] = biological target: GlcNAc(b1-3)Gal(b1-4)GlcNAc(b1-2)Man(a1-3)[GlcNAc(b1-3)Gal(b1-4)GlcNAc(b1-2)Man(a1-6)]Man(b1-4)GlcNAc(b1-4)[Fuc(a1-6)]GlcNAc
# How it was run: as §1
# [18] = biological target: GlcNAc(b1-3)Gal(b1-4)GlcNAc(b1-3)Gal(b1-4)GlcNAc(b1-2)[GlcNAc(b1-3)Gal(b1-4)GlcNAc(b1-3)Gal(b1-4)GlcNAc(b1-6)]Man(a1-6)[GlcNAc(b1-3)Gal(b1-4)GlcNAc(b1-3)Gal(b1-4)GlcNAc(b1-2)Man(a1-3)]Man(b1-4)GlcNAc(b1-4)[Fuc(a1-6)]GlcNAc
# How it was run: as §1
# [19] = biological target: GlcNAc(b1-3)Gal(b1-4)GlcNAc(b1-3)Gal(b1-4)GlcNAc(b1-3)Gal(b1-4)GlcNAc(b1-2)Man(a1-3)[GlcNAc(b1-3)Gal(b1-4)GlcNAc(b1-3)Gal(b1-4)GlcNAc(b1-3)Gal(b1-4)GlcNAc(b1-2)Man(a1-6)]Man(b1-4)GlcNAc(b1-4)GlcNAc
# How it was run: as §1
# GlcNAc(b1-3)GalNAc = biological target: GlcNAc(b1-3)GalNAc
# How it was run: as §1
# [20] = biological target: Kdn(a2-3)Gal(b1-4)[Fuc(a1-3)]GlcNAc
# How it was run: as §1
# [21] = biological target: Man(a1-2)Man(a1-3)[Man(a1-2)Man(a1-6)]Man(a1-6)[Man(a1-2)Man(a1-2)Man(a1-3)]Man
# How it was run: as §1
# [22] = biological target: Man(a1-3)[Man(a1-6)]Man(a1-6)[Man(a1-2)Man(a1-3)]Man(b1-4)GlcNAc(b1-4)GlcNAc
# How it was run: as §1
# [23] = biological target: Neu5Ac(a2-3)Gal(b1-3)GlcNAc(b1-2)Man(a1-3)[GlcNAc(b1-4)][Neu5Ac(a2-3)Gal(b1-3)GlcNAc(b1-2)Man(a1-6)]Man(b1-4)GlcNAc(b1-4)GlcNAc
# How it was run: as §1
# [24] = biological target: Neu5Ac(a2-3)Gal(b1-3)]Neu5Ac(a2-3)Gal(b1-4)]GlcNAc
# How it was run: as §1
# [25] = biological target: Neu5Ac(a2-3)Gal(b1-4)GlcNAc(b1-2)Man(a1-3)[Neu5Ac(a2-6)Gal(b1-4)GlcNAc(b1-2)Man(a1-6)]Man(b1-4)GlcNAc(b1-4)GlcNAc
# How it was run: as §1
# [26] = biological target: Neu5Ac(a2-3)Gal(b1-4)GlcNAc(b1-3)Gal(b1-4)GlcNAc(b1-3)GalNAc
# How it was run: as §1
# [27] = biological target: Neu5Ac(a2-3)Gal(b1-4)GlcNAc(b1-3)Gal(b1-4)GlcNAc(b1-6)[Gal(b1-3)]GalNAc
# How it was run: as §1
# [28] = biological target: Neu5Ac(a2-3)Gal(b1-4)GlcNAc(b1-6)[Gal(b1-3)]GalNAc
# How it was run: as §1
# [29] = biological target: Neu5Ac(a2-3)Gal(b1-4)[Fuc(a1-3)]GlcNAc(b1-3)Gal
# How it was run: as §1
# [30] = biological target: Neu5Ac(a2-3)[GalNAc(b1-4)]Gal(b1-4)GlcNAc(b1-3)GalNAc
# How it was run: as §1
# [31] = biological target: Neu5Ac(a2-6)Gal(b1-4)GlcNAc
# How it was run: as §1
# [32] = biological target: Neu5Ac(a2-6)Gal(b1-4)GlcNAc(b1-2)Man
# How it was run: as §1
# [33] = biological target: Neu5Ac(a2-6)Gal(b1-4)GlcNAc(b1-2)Man(a1-3)[Man(a1-6)]Man(b1-4)GlcNAc(b1-4)GlcNAc
# How it was run: as §1
# [34] = biological target: Neu5Ac(a2-6)Gal(b1-4)GlcNAc(b1-2)[Neu5Ac(a2-6)Gal(b1-4)GlcNAc(b1-6)]Man(a1-6)[Neu5Ac(a2-6)Gal(b1-4)GlcNAc(b1-2)Man(a1-3)][GlcNAc(b1-4)]Man(b1-4)GlcNAc(b1-4)GlcNAc
# How it was run: as §1
# [35] = biological target: Neu5Ac(a2-6)Gal(b1-4)GlcNAc(b1-6)[Gal(b1-3)GlcNAc(b1-3)]Gal(b1-4)Glc
# How it was run: as §1
# [36] = biological target: Neu5Ac(a2-6)Gal(b1-4)GlcNAc6S
# How it was run: as §1
# Neu5Ac(a2-6)GalNAc = biological target: Neu5Ac(a2-6)GalNAc
# How it was run: as §1
# [37] = biological target: Neu5Ac(a2-8)Neu5Ac(a2-3)Gal(b1-4)Glc
# How it was run: as §1
# [38] = biological target: Neu5Ac(a2-8)Neu5Ac(a2-8)Neu5Ac(a2-3)[Gal(b1-3)GalNAc(b1-4)]Gal(b1-4)Glc
# How it was run: as §1
# [39] = biological target: Neu5Ac(a2-8)Neu5Gc(a2-3)Gal(b1-4)GlcNAc
# How it was run: as §1
binder,measurement,setting,value
B1,glycan array binding signal (z-score),[1],0.28
same,glycan array binding signal (z-score),Fuc(a1-2)Gal(b1-4)Glc6S,-0.639
same,glycan array binding signal (z-score),[2],1.81
same,glycan array binding signal (z-score),[3],1.61
same,glycan array binding signal (z-score),[4],1.29
same,glycan array binding signal (z-score),[5],0.394
same,glycan array binding signal (z-score),[6],0.057
same,glycan array binding signal (z-score),[7],-0.635
same,glycan array binding signal (z-score),[8],-0.847
same,glycan array binding signal (z-score),[9],0.677
same,glycan array binding signal (z-score),[10],0.038
same,glycan array binding signal (z-score),[11],0.422
same,glycan array binding signal (z-score),[12],-1.28
same,glycan array binding signal (z-score),[13],2.29
same,glycan array binding signal (z-score),[14],3.05
same,glycan array binding signal (z-score),[15],1.2
same,glycan array binding signal (z-score),Gal3S(b1-3)GlcNAc,0.015
same,glycan array binding signal (z-score),Gal3S6S(b1-4)GlcNAc6S,3.73
same,glycan array binding signal (z-score),Gal6S(b1-3)GlcNAc,-0.595
same,glycan array binding signal (z-score),[16],0.06
same,glycan array binding signal (z-score),[17],2.3
same,glycan array binding signal (z-score),[18],3.55
same,glycan array binding signal (z-score),[19],-0.287
same,glycan array binding signal (z-score),GlcNAc(b1-3)GalNAc,-0.452
same,glycan array binding signal (z-score),[20],0.801
same,glycan array binding signal (z-score),[21],2.53
same,glycan array binding signal (z-score),[22],2.43
same,glycan array binding signal (z-score),[23],1.74
same,glycan array binding signal (z-score),[24],3.98
same,glycan array binding signal (z-score),[25],0.37
same,glycan array binding signal (z-score),[26],3.11
same,glycan array binding signal (z-score),[27],-1.25
same,glycan array binding signal (z-score),[28],-0.406
same,glycan array binding signal (z-score),[29],0.036
same,glycan array binding signal (z-score),[30],0.919
same,glycan array binding signal (z-score),[31],-0.125
same,glycan array binding signal (z-score),[32],2.54
same,glycan array binding signal (z-score),[33],-0.907
same,glycan array binding signal (z-score),[34],-0.924
same,glycan array binding signal (z-score),[35],-1.25
same,glycan array binding signal (z-score),[36],-1.69
same,glycan array binding signal (z-score),Neu5Ac(a2-6)GalNAc,0.447
same,glycan array binding signal (z-score),[37],-0.496
same,glycan array binding signal (z-score),[38],-0.622
same,glycan array binding signal (z-score),[39],-1.52
